This note sets out measurements from PubChem BioAssay.

Values joined by “and” are separate entries in the source; they are usually repeats but may differ in a detail not shown here. Identical values can stand only once. Inconclusive results are not listed. Active and inactive are the calls of the source.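 Rule for the calls, unless noted: active = compounds whose cell count with miR-34 switched on is under 0.7 times the count with it off; inactive = the rest.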

A short description of experiment [1]: EMT-state selective cytotoxicity in co-culture – imaging, PC-3E GFP, TEM4-18 mCherry, primary screen (AID 1345086;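 active = compounds killing one labelled cell type while sparing the other, by normalised counts and ratio limits, not self-fluorescent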;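 for all read-outs here: cells exposed to compound for 72 h before imaging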;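 for red/green cell ratio (normalised): normalised mesenchymal count divided by normalised epithelial count so high means epithelial killing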). To be noted: PC-3E GFP / TEM4-18 mCherry co-culture, imaging cell counts, at 1 µM; for red/green cell ratio (normalised): actives lie on both sides, counts scaled to control wells, 1 = unselective.
A short description of experiment [2]: viability loss in pontine glioma line – cell-based, SU-DIPG-XIII, MIPE5.0, CellTiter-Glo, qHTS, dose response (AID 1347064; cut-off not given, nearly all actives have AC50 up to about 23 µM). Particulars: CellTiter-Glo ATP luminescence.
The nature of experiment [3]: viability loss in pontine glioma line – cell-based, SU-DIPG-XXV, MIPE5.0, CellTiter-Glo, qHTS, dose response (AID 1347065; cut-off not given, nearly all actives have AC50 up to about 26 µM;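 note: cells exposed to compound for 48 hours before ATP readout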). To be noted: CellTiter-Glo ATP luminescence.
A short description of experiment [4]: JHH-DIPG-1 glioma cell viability, MIPE5.0 library, CellTiter-Glo luminescence, qHTS (AID 1347067; cut-off not given, nearly all actives have AC50 up to about 26 µM;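 note: cells exposed to compound for 48 hours before readout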). To be noted: JHH-DIPG-1 glioma viability, CellTiter-Glo ATP luminescence. Background: Cellular ATP, detected with luciferase, serves as a proxy for viable cell number.
Experiment [5] in a line: growth inhibition of DIPG cells – cell-based, MIPE5.0 library, qHTS (AID 1347068; cut-off not given, nearly all actives have IC50 up to about 30 µM). To be noted: SU-DIPG-XXV viability. For orientation: In qHTS, concentration-response curves come from the screen itself.
The target in experiment [6] is Mitogen-activated protein kinase 7 (Homo sapiens) (UniProt Q13164). In words: Gal4-ERK5 driven luciferase induction – cell-based, HTS, primary screen (AID 1508626;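 active = luciferase signal above three times the same-plate solvent-only control wells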;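 note: luciferase driven by Gal4-ERK5 fusion binding five Gal4 sites before minimal TATA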). To be noted: HeLa Gal4-ERK5 transactivation, 18 h, at 5 µM, stronger effect = higher value.
The nature of experiment [7]: P. berghei load reduction in hepatocytes – cell-based, HepG2, luciferase luminescence, HepG2 viability, primary screen (AID 624349; in the data active = parasite load remaining mostly below about 12%, no sharp cut-off; inactive = mostly above about 10%;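 note: 100% = mean of DMSO negative control wells on the same plate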). Particulars: P. berghei liver stage in HepG2, luciferase luminescence, concentration not given here; parasite load remaining: stronger effect = lower value; viability: measured here: HepG2 viability without parasites.
Experiment [8] can be described thus: viability loss in pontine glioma line – cell-based, SU-DIPG-XIII, MIPE4.0, CellTiter-Glo, qHTS, dose response (AID 1347061; cut-off not given, nearly all actives have AC50 up to about 37 µM;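 note: cells exposed to compound for 48 hours before readout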). To be noted: CellTiter-Glo ATP luminescence.
A short description of experiment [9]: viability loss in pontine glioma line – cell-based, SU-DIPG-IV, MIPE4.0, CellTiter-Glo, qHTS, dose response (AID 1347063; cut-off not given, nearly all actives have AC50 up to about 30 µM;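 note: compound exposure lasted 48 hours before the viability readout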). Particulars: CellTiter-Glo ATP luminescence.
A short description of experiment [10]: viability loss with induced miR-34 in A549 – imaging, A549 dox-inducible miR-34, nuclei and caspase counts, primary screen (AID 1347080). Particulars: A549 miR-34 inducible, Hoechst nuclei count, 48 h.
For experiment [11], the target named is NAD(+) hydrolase SARM1 (Homo sapiens) (UniProt Q6SZW1). The experiment is described as follows: blocking NAD cleavage by SARM1 SAM-TIR – cell lysate, NAD-Glo luminescence (AID 1508614;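 active = compound whose remaining NAD level is above about 45 nM, limit read from the data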;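 note: higher remaining NAD means stronger inhibition of SARM1 NADase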). To be noted: SAM-TIR HEK293T lysate NADase, at 1 µM, stronger effect = higher value.
The nature of experiment [12]: growth inhibition of DIPG cells – cell-based, MIPE4.0 library, CellTiter-Glo luminescence, qHTS (AID 1347066; cut-off not given, nearly all actives have AC50 up to about 30 µM;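 note: cells exposed to compound for 48 hours before readout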). To be noted: SU-DIPG-VI viability, CellTiter-Glo ATP luminescence.
Experiment [13] in a line: viability loss in pontine glioma line – cell-based, SU-DIPG-XVII, MIPE5.0, CellTiter-Glo, qHTS, dose response (AID 1347060; cut-off not given, nearly all actives have AC50 up to about 26 µM). Particulars: CellTiter-Glo ATP luminescence.
The nature of experiment [14]: MELAS cybrid and Rieske KO viability enhancers – cell-based, MELAS cybrids, Rieske KO mouse fibroblasts, CellTiter-Glo, primary screen (AID 1508586;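 active = mean z-score across replicates of 1.96 or higher in either the MELAS or the Rieske mutant cell line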;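 note: z relative to plate mean and SD of compound and empty wells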). Particulars: low glucose.
A short description of experiment [15]: galactose survival enhancers in mitochondrial complex I cybrids – cell-based, galactose medium, ATP luminescence, primary screen (AID 1645843;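 active = z-score of at least 1.8 in each of two replicates, scored against plate mean and spread of sample wells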;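 note: positive z means more ATP and so rescue of galactose-driven cybrid death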). To be noted: complex I mutant cybrid cells, 72 h, stronger effect = higher value.
Where [16] appears, read: measured here: epithelial PC-3E GFP cell survival.
[17] abbreviates: measured here: mesenchymal TEM4-18 mCherry cell survival.
The mark [18] stands for this setting: stronger effect = lower value, cell number ratio, induced over uninduced.
Where [19] appears, read: measured here: relative caspase fold change +Dox/-Dox.
Where [20] appears, read: measured here: total cells with miR-34 induction, stronger effect = lower value.
[21] abbreviates: measured here: total cells without miR-34 induction.
Setting [22] is: MELAS cybrid survival, CellTiter-Glo 48 h, stronger effect = higher value.
Where [23] appears, read: Rieske KO mouse fibroblast survival, CellTiter-Glo 72 h.

Sequence of Mitogen-activated protein kinase 7 (Homo sapiens) (Q13164 whole entry, looked up, the tested form may be a part): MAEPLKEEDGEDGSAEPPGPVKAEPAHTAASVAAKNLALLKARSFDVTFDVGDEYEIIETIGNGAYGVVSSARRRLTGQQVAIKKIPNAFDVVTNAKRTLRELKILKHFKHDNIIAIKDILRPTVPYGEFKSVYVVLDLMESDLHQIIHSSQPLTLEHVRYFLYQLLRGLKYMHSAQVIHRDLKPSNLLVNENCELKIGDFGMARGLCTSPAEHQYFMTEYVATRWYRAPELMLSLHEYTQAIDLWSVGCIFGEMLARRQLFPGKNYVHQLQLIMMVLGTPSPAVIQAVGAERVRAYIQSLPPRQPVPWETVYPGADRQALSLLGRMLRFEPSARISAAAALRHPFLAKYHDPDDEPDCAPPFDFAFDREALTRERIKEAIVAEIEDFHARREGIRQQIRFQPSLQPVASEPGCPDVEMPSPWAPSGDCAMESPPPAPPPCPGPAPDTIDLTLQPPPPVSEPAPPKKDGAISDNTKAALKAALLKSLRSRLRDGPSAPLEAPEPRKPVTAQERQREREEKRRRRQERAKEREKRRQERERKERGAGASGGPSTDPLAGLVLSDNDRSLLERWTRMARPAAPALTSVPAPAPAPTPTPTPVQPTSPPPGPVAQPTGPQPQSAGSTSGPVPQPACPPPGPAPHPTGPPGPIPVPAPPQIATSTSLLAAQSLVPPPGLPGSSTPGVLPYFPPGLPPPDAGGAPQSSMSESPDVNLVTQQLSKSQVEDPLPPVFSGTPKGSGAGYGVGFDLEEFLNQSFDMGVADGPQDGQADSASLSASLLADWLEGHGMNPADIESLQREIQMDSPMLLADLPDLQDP
Sequence of NAD(+) hydrolase SARM1 (Homo sapiens) (Q6SZW1 whole entry, looked up): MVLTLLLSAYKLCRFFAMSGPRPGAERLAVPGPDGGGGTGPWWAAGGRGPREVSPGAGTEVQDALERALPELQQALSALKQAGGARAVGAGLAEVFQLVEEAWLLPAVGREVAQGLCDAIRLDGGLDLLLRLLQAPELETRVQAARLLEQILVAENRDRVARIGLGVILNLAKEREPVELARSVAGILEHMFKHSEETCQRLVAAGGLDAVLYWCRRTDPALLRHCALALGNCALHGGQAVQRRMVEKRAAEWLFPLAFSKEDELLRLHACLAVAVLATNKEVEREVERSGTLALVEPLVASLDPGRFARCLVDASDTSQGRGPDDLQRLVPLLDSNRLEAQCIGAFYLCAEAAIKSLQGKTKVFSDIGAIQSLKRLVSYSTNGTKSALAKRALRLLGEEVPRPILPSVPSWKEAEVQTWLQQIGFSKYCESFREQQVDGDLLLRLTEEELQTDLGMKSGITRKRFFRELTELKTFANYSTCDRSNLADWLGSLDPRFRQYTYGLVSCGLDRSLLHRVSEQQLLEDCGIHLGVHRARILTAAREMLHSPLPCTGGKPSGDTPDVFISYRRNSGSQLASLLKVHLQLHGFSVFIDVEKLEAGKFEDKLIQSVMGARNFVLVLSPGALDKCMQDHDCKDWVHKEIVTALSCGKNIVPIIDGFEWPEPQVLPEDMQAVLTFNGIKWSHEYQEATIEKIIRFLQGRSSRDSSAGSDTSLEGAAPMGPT

For the compound `COC1=C(OC)C(=O)C(C/C=C(\C)CC/C=C(\C)CC/C=C(\C)CC/C=C(/C)CC/C=C(\C)CC/C=C(\C)CC/C=C(\C)CC/C=C(\C)CC/C=C(\C)CCC=C(C)C)=C(C)C1=O`, the red/green cell ratio (normalised) in experiment [1] is 1.1 (inactive). Further, the normalised cell number in [1] (setting [16]) stood at 0.97; in [1] (setting [17]), 1.06. Besides, the compound was called inactive in experiment [2], in experiment [3], in experiment [4] and in [5]. Besides, the luciferase signal in experiment [6] was 80 AU (inactive).

`C=CC[C@@H]1/C=C(\C)C[C@H](C)C[C@H](OC)[C@H]2O[C@@](O)(C(=O)C(=O)N3CCCC[C@H]3C(=O)O[C@H](/C(C)=C/[C@@H]3CC[C@@H](O)[C@H](OC)C3)[C@H](C)[C@@H](O)CC1=O)[C@H](C)C[C@@H]2OC`: the parasite load remaining in [7] was 58.3% (inactive). The viability – broadly, a read-out of living cells in per cent, often relative to untreated cells – in experiment [7] was 97.1%. For the same compound, the red/green cell ratio (normalised) in [1] was 1.19 (inactive). In addition, the results for the normalised cell number in experiment [1] (setting [16]) and in [1] (setting [17]) were 0.77 and 0.91, respectively. For the same compound, the AC50 (commonly the concentration at which the activity in the assay is half-maximal) in experiment [8] was 23.5 µM (active); in [9] it was 1.18 µM (active); in experiment [3], 20.9 µM (active). The fold change in [10] (setting [18]) was 1.03 (inactive) and 0.874 (inactive); in experiment [10] (setting [19]), 1.61 and 2.51. The cell count in [10] (setting [20]) was 4360 and 8620; in experiment [10] (setting [21]), 4240 and 9860. For the same compound, the remaining NAD in [11] was 10 nM (inactive). The luciferase signal in experiment [6] was 68 AU (inactive).

Take `C[C@]1(Cn2ccnn2)C(C(=O)O)N2C(=O)CC2S1(=O)=O` (stereo partly specified): the red/green cell ratio (normalised) in experiment [1] was 0.89 (inactive). For the same compound, the values for the normalised cell number in experiment [1] (setting [16]) and in experiment [1] (setting [17]) were 1.34 and 1.19, respectively. For the same compound, the figures for the fold change in experiment [10] (setting [18]) and in [10] (setting [19]) were 0.905 (inactive) and 0.742, respectively. Besides, the cell count in experiment [10] (setting [20]) amounted to 8100; in experiment [10] (setting [21]), 8960.

On to `CC(=O)OCC(=O)[C@@]1(O)[C@@H](C)CC2C3CCC4=CC(=O)C=C[C@]4(C)[C@@]3(F)[C@@H](O)C[C@@]21C` (stereo partly specified), for which the red/green cell ratio (normalised) in experiment [1] is 0.93 (inactive). Besides, the normalised cell number was 1.21 in experiment [1] (setting [16]) and 1.13 in experiment [1] (setting [17]). For the same compound, the fold change in [10] (setting [18]) was 0.963 (inactive); in experiment [10] (setting [19]) it was 0.848. Moreover, the cell count stood at 6280 in experiment [10] (setting [20]) and 6520 in experiment [10] (setting [21]).

For the compound `Oc1cc2c(cc1O)C1c3ccc(O)c(O)c3OCC1(O)C2` (stereo unspecified), in experiment [1], the red/green cell ratio (normalised) was 1.05 (inactive). Besides, the normalised cell number in [1] (setting [16]) stood at 1.12; in experiment [1] (setting [17]), 1.18. The compound was classed as inactive in experiment [8], in experiment [9], in [12] and in experiment [5].

For the compound `CC(C)(CO)[C@@H](O)C(=O)NCCC(=O)O`, the parasite load remaining in [7] was 90.7% (inactive) and 34.6% (inactive). Moreover, the viability in experiment [7] is 107% and 75%. The red/green cell ratio (normalised) in experiment [1] is 1.39 (inactive). The figures for the normalised cell number in experiment [1] (setting [16]) and in [1] (setting [17]) were 0.63 and 0.88, respectively. Further, the call in experiment [13], in experiment [8], in experiment [9], in experiment [2], in [12] and in [4] was inactive. Further, the outcome in experiment [5] was inactive. Further, the fold change in experiment [10] (setting [18]) is 0.92 (inactive) and 0.869 (inactive) and 0.91 (inactive); in experiment [10] (setting [19]), 0.716 and 3.95 and 1.15. Besides, the cell count in experiment [10] (setting [20]) was 9860 and 12000 and 9850; in experiment [10] (setting [21]) it was 10700 and 13800 and 10800. The z-score in experiment [14] (setting [22]) was -0.406 (inactive) and -0.744 (inactive); in [14] (setting [23]) it was 0.568 and -1.28; in experiment [15] it was -0.065 (inactive). In addition, the remaining NAD in experiment [11] was 10 nM (inactive). In addition, the luciferase signal in experiment [6] was 68 AU (inactive).

On to `CN[C@@H]1[C@H](O[C@H]2[C@H](O[C@@H]3[C@@H](O)[C@H](O)[C@@H](N=C(N)N)[C@H](O)[C@H]3N=C(N)N)O[C@@H](C)[C@]2(O)C=O)O[C@@H](CO)[C@H](O)[C@H]1O`, for which, in [7], the parasite load remaining was 51.2% (inactive) and 45.6% (inactive) and 35.8% (inactive). Further, the viability in experiment [7] was 118% and 97.5% and 75%. In experiment [1], the red/green cell ratio (normalised) is 0.77 (inactive). For the same compound, the normalised cell number in [1] (setting [16]) is 1.28; in experiment [1] (setting [17]), 0.98. Also, the outcome in experiment [13], in experiment [2], in experiment [3], in [4] and in experiment [5] was inactive. Moreover, the fold change in experiment [10] (setting [18]) is 0.935 (inactive) and 0.903 (inactive); in [10] (setting [19]), 0.998 and 1.43. Moreover, the cell count in experiment [10] (setting [20]) is 7810 and 9380; in [10] (setting [21]) it was 8360 and 10400. In addition, the z-score in [14] (setting [22]) is -0.628 (inactive) and -0.564 (inactive); in experiment [14] (setting [23]), -0.384 and -1.54; in [15], -0.095 (inactive).
